# From PubChem BioAssay (NCI)
# This is part of a sample that, as a whole, favours compounds with a hit. Of some 79,000 tested, about 15% had one in any assay. Values without a mark were called inactive. Active and inactive are the calls of the source. Rule as the data show it: active = growth inhibition above about 70%; inactive = the rest.
# Tests used:
# [1] = NCI Yeast Anticancer Drug Screen. Data for the rad52 strain (AID 147);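 also: 0% = growth of vehicle-treated control cultures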; settings: S. cerevisiae rad52 mutant growth inhibition, active compounds read high
# Outline: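 Vehicle-treated cultures served as the reference for growth inhibition of compound-exposed yeast bearing a DNA repair mutation.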
# [2] = NCI Yeast Anticancer Drug Screen. Data for the wt1 strain (AID 149);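 also: 0% = growth of vehicle-treated wt1 cultures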; settings: S. cerevisiae wt1 strain (SPY 50644) growth inhibition, active compounds read high
# Outline: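 wt1 strain grown with compound or vehicle; inhibition taken from the growth difference.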
# [3] = NCI Yeast Anticancer Drug Screen. Data for the rad50EPP+ strain (AID 151);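 also: 0% = growth of vehicle-treated control cultures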; settings: S. cerevisiae rad50 mutant strain, active compounds read high
# Outline: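 In this screen, rad50EPP+ yeast were exposed to compounds. Growth inhibition was scored against vehicle-treated controls.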
# [4] = NCI Yeast Anticancer Drug Screen. Data for the mgt1 strain (AID 153); settings: S. cerevisiae mgt1 mutant growth inhibition, active compounds read high
# Outline: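 mgt1 strain exposed; growth vs vehicle control recorded as inhibition.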
# [5] = NCI Yeast Anticancer Drug Screen. Data for the rad50 strain (AID 155);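 also: 0% = growth of vehicle-only cultures of the same strain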; settings: S. cerevisiae rad50 strain growth inhibition, active compounds read high
# Outline: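 DNA repair mutant yeast, compound exposure, growth read-out; inhibition is taken relative to vehicle.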
# [6] = NCI Yeast Anticancer Drug Screen. Data for the mec2-1 strain (AID 157); settings: S. cerevisiae mec2-1 strain, active compounds read high
# Outline: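 Vehicle-treated cultures served as reference for growth inhibition of compound-exposed mec2-1 yeast.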
# [7] = NCI Yeast Anticancer Drug Screen. Data for the rad14 strain (AID 159);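 also: 0% = growth of vehicle-treated control cultures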; settings: S. cerevisiae rad14 strain growth inhibition, active compounds read high
# Outline: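 DNA repair-defective yeast, compound-exposed; % growth inhibition derived by comparison with vehicle-treated controls.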
# [8] = NCI Yeast Anticancer Drug Screen. Data for the sgs1 mgt1 strain (AID 161);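 also: 0% = growth of cultures given vehicle only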; settings: S. cerevisiae sgs1 mgt1 strain, active compounds read high
# Outline: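 Read-out: growth inhibition vs vehicle controls. Cells: mutant yeast strain deficient in DNA damage repair.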
# [9] = NCI Yeast Anticancer Drug Screen. Data for the CLN2oe strain (AID 163);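 also: 0% = growth of vehicle-only control cultures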; settings: S. cerevisiae CLN2oe strain, active compounds read high
# Outline: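 Inhibition relative to vehicle-treated yeast is reported. Cells: strain with genetic alteration in cell-cycle control, grown with compound.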
# [10] = NCI Yeast Anticancer Drug Screen. Data for the cln2 rad14 strain (AID 165);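 also: 0% = growth equal to vehicle treated cultures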; settings: S. cerevisiae cln2 rad14 strain, active compounds read high
# Outline: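 Each compound was tested on cln2 rad14 yeast. Inhibition of growth was calculated against vehicle-exposed controls.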
# [11] = NCI Yeast Anticancer Drug Screen. Data for the bub3 strain (AID 167); settings: S. cerevisiae bub3 mutant strain, active compounds read high
# Outline: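 In this screen, a yeast mutant lacking normal mitotic checkpoint function is challenged with compound. Relative growth versus vehicle gives the inhibition value.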
# [12] = NCI Yeast Anticancer Drug Screen. Data for the wt2 strain (AID 169);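 also: 0% = growth of vehicle-treated yeast cultures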; settings: S. cerevisiae wt2 strain growth inhibition, active compounds read high
# Outline: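 Inhibition of yeast growth was determined after compound treatment, normalised to controls receiving only vehicle.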
# [13] = NCI Yeast Anticancer Drug Screen. Data for the mlh1 strain (AID 171);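 also: 0% = growth of vehicle-treated control cultures of the same strain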; settings: S. cerevisiae mlh1 strain growth inhibition, active compounds read high
# Outline: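 Vehicle-normalised growth inhibition of a repair- or checkpoint-altered yeast strain following compound treatment.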
# [14] = NCI Yeast Anticancer Drug Screen. Data for the sgs1 strain (AID 173);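 also: 0% = growth of vehicle-only control cultures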; settings: S. cerevisiae sgs1 mutant, active compounds read high
# Outline: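 Screen format: yeast with repair or checkpoint alterations, compound exposure, growth read relative to vehicle.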
# [15] = NCI Yeast Anticancer Drug Screen. Data for the mlh1 rad18 strain (AID 175); settings: S. cerevisiae mlh1 rad18 strain growth inhibition, active compounds read high
# Outline: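 Vehicle-treated cultures served as the reference for growth inhibition in a yeast strain carrying DNA damage repair alterations exposed to each compound.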
# [16] = NCI Yeast Anticancer Drug Screen. Data for the rad18 strain (AID 177); settings: S. cerevisiae rad18 mutant growth inhibition, active compounds read high
# Outline: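 Test articles were incubated with altered yeast defective in DNA damage repair. Results are given as inhibition of growth versus vehicle.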
# [17] = at 5.0 µM (retest, dose inferred, filed as 0.5)
# [18] = at 50.0 µM (retest, dose inferred, filed as 5.0)
structure (smiles),measurement,setting,value
Cc1cc(C)c(N2C(=O)CC(Sc3ccccc3N)C2=O)c(C)c1 (stereo not given),growth inhibition,[1]; at 1.2 µM,-27%
same,growth inhibition,[1]; at 3.7 µM,-20%
same,growth inhibition,[1]; at 11.0 µM,-31%
same,growth inhibition,[1]; at 33.0 µM,-14%
same,growth inhibition,[1]; at 100.0 µM,-22%
same,growth inhibition,[2]; at 1.2 µM,-53%
same,growth inhibition,[2]; at 3.7 µM,-52%
same,growth inhibition,[2]; at 11.0 µM,-58%
same,growth inhibition,[2]; at 33.0 µM,-62%
same,growth inhibition,[2]; at 100.0 µM,-45%
same,growth inhibition,[3]; at 1.2 µM,-15%
same,growth inhibition,[3]; at 3.7 µM,-13%
same,growth inhibition,[3]; at 11.0 µM,-16%
same,growth inhibition,[3]; at 33.0 µM,-11%
same,growth inhibition,[3]; at 100.0 µM,1%
same,growth inhibition,[4]; at 1.2 µM,-57%
same,growth inhibition,[4]; at 3.7 µM,-57%
same,growth inhibition,[4]; at 11.0 µM,-57%
same,growth inhibition,[4]; at 33.0 µM,-38%
same,growth inhibition,[4]; at 100.0 µM,-21%
same,growth inhibition,[5]; at 1.2 µM,-34%
same,growth inhibition,[5]; at 3.7 µM,-30%
same,growth inhibition,[5]; [17],37%
same,growth inhibition,[5]; at 11.0 µM,-33%
same,growth inhibition,[5]; at 33.0 µM,-42%
same,growth inhibition,[5]; [18],41%
same,growth inhibition,[5]; at 50.0 µM,30.1%
same,growth inhibition,[5]; at 100.0 µM,-27%
same,growth inhibition,[6]; at 1.2 µM,-42%
same,growth inhibition,[6]; at 3.7 µM,-44%
same,growth inhibition,[6]; [17],45%
same,growth inhibition,[6]; at 11.0 µM,-45%
same,growth inhibition,[6]; at 33.0 µM,-36%
same,growth inhibition,[6]; [18],48%
same,growth inhibition,[6]; at 50.0 µM,48.5%
same,growth inhibition,[6]; at 100.0 µM,-24%
same,growth inhibition,[7]; at 1.2 µM,-59%
same,growth inhibition,[7]; at 3.7 µM,-53%
same,growth inhibition,[7]; at 11.0 µM,-53%
same,growth inhibition,[7]; at 33.0 µM,-56%
same,growth inhibition,[7]; at 100.0 µM,-45%
same,growth inhibition,[8]; [17],0%
same,growth inhibition,[8]; [18],91% (active)
same,growth inhibition,[8]; at 50.0 µM,42.9%
same,growth inhibition,[9]; at 1.2 µM,-16%
same,growth inhibition,[9]; at 3.7 µM,-11%
same,growth inhibition,[9]; at 11.0 µM,-2%
same,growth inhibition,[9]; at 33.0 µM,14%
same,growth inhibition,[9]; at 100.0 µM,-2%
same,growth inhibition,[10]; [17],34%
same,growth inhibition,[10]; [18],76% (active)
same,growth inhibition,[10]; at 50.0 µM,6.4%
same,growth inhibition,[11]; at 1.2 µM,-48%
same,growth inhibition,[11]; at 3.7 µM,-43%
same,growth inhibition,[11]; [17],-26%
same,growth inhibition,[11]; at 11.0 µM,-51%
same,growth inhibition,[11]; at 33.0 µM,-48%
same,growth inhibition,[11]; [18],91% (active)
same,growth inhibition,[11]; at 50.0 µM,51.6%
same,growth inhibition,[11]; at 100.0 µM,-51%
same,growth inhibition,[12]; at 1.2 µM,-14%
same,growth inhibition,[12]; at 3.7 µM,-19%
same,growth inhibition,[12]; at 11.0 µM,-1%
same,growth inhibition,[12]; at 33.0 µM,-8%
same,growth inhibition,[12]; at 100.0 µM,19%
same,growth inhibition,[13]; at 1.2 µM,-33%
same,growth inhibition,[13]; at 3.7 µM,-27%
same,growth inhibition,[13]; at 11.0 µM,-27%
same,growth inhibition,[13]; at 33.0 µM,-23%
same,growth inhibition,[13]; at 100.0 µM,1%
same,growth inhibition,[14]; at 1.2 µM,-37%
same,growth inhibition,[14]; at 3.7 µM,-41%
same,growth inhibition,[14]; at 11.0 µM,-34%
same,growth inhibition,[14]; at 33.0 µM,-28%
same,growth inhibition,[14]; at 100.0 µM,-21%
same,growth inhibition,[15]; [17],24%
same,growth inhibition,[15]; [18],44%
same,growth inhibition,[15]; at 50.0 µM,34.3%
same,growth inhibition,[16]; at 1.2 µM,-54%
same,growth inhibition,[16]; at 3.7 µM,-45%
same,growth inhibition,[16]; at 11.0 µM,-38%
same,growth inhibition,[16]; at 33.0 µM,-47%
same,growth inhibition,[16]; at 100.0 µM,-44%
NC(N)=NCCCS(=O)(=O)Nc1ccc(Nc2c3ccccc3nc3cc([N+](=O)[O-])ccc23)cc1,growth inhibition,[1]; at 1.2 µM,-26%
same,growth inhibition,[1]; at 3.7 µM,8%
same,growth inhibition,[1]; at 11.0 µM,36%
same,growth inhibition,[1]; at 33.0 µM,79% (active)
same,growth inhibition,[1]; at 100.0 µM,91% (active)
same,growth inhibition,[2]; at 1.2 µM,-20%
same,growth inhibition,[2]; at 3.7 µM,-18%
same,growth inhibition,[2]; at 11.0 µM,-26%
same,growth inhibition,[2]; at 33.0 µM,-15%
same,growth inhibition,[2]; at 100.0 µM,42%
same,growth inhibition,[3]; at 1.2 µM,-21%
same,growth inhibition,[3]; at 3.7 µM,-11%
same,growth inhibition,[3]; at 11.0 µM,17%
same,growth inhibition,[3]; at 33.0 µM,44%
same,growth inhibition,[3]; at 100.0 µM,68%
same,growth inhibition,[4]; at 1.2 µM,-24%
same,growth inhibition,[4]; at 3.7 µM,-29%
same,growth inhibition,[4]; at 11.0 µM,-10%
same,growth inhibition,[4]; at 33.0 µM,18%
same,growth inhibition,[4]; at 100.0 µM,65%
same,growth inhibition,[5]; at 1.2 µM,-4%
same,growth inhibition,[5]; at 3.7 µM,-4%
same,growth inhibition,[5]; [17],23%
same,growth inhibition,[5]; at 11.0 µM,44%
same,growth inhibition,[5]; at 33.0 µM,83% (active)
same,growth inhibition,[5]; [18],88% (active)
same,growth inhibition,[5]; at 50.0 µM,72.9% (active)
same,growth inhibition,[5]; at 100.0 µM,89% (active)
same,growth inhibition,[6]; at 1.2 µM,-37%
same,growth inhibition,[6]; at 3.7 µM,-32%
same,growth inhibition,[6]; [17],-22%
same,growth inhibition,[6]; at 11.0 µM,-26%
same,growth inhibition,[6]; at 33.0 µM,11%
same,growth inhibition,[6]; [18],74% (active)
same,growth inhibition,[6]; at 50.0 µM,60%
same,growth inhibition,[6]; at 100.0 µM,70% (active)
same,growth inhibition,[7]; at 1.2 µM,-10%
same,growth inhibition,[7]; at 3.7 µM,-1%
same,growth inhibition,[7]; at 11.0 µM,-1%
same,growth inhibition,[7]; at 33.0 µM,31%
same,growth inhibition,[7]; at 100.0 µM,81% (active)
same,growth inhibition,[8]; [17],20%
same,growth inhibition,[8]; [18],83% (active)
same,growth inhibition,[8]; at 50.0 µM,63.1%
same,growth inhibition,[9]; at 1.2 µM,-65%
same,growth inhibition,[9]; at 3.7 µM,-47%
same,growth inhibition,[9]; at 11.0 µM,-51%
same,growth inhibition,[9]; at 33.0 µM,-11%
same,growth inhibition,[9]; at 100.0 µM,49%
same,growth inhibition,[10]; [17],-18%
same,growth inhibition,[10]; [18],66%
same,growth inhibition,[10]; at 50.0 µM,47.4%
same,growth inhibition,[11]; at 1.2 µM,0%
same,growth inhibition,[11]; at 3.7 µM,0%
same,growth inhibition,[11]; [17],11%
same,growth inhibition,[11]; at 11.0 µM,-10%
same,growth inhibition,[11]; at 33.0 µM,3%
same,growth inhibition,[11]; [18],70% (active)
same,growth inhibition,[11]; at 50.0 µM,57.8%
same,growth inhibition,[11]; at 100.0 µM,74% (active)
same,growth inhibition,[13]; at 1.2 µM,-20%
same,growth inhibition,[13]; at 3.7 µM,-10%
same,growth inhibition,[13]; at 11.0 µM,3%
same,growth inhibition,[13]; at 33.0 µM,32%
same,growth inhibition,[13]; at 100.0 µM,81% (active)
same,growth inhibition,[14]; at 1.2 µM,29%
same,growth inhibition,[14]; at 3.7 µM,1%
same,growth inhibition,[14]; at 11.0 µM,-13%
same,growth inhibition,[14]; at 33.0 µM,23%
same,growth inhibition,[14]; at 100.0 µM,69%
same,growth inhibition,[15]; [17],-8%
same,growth inhibition,[15]; [18],83% (active)
same,growth inhibition,[16]; at 1.2 µM,-28%
same,growth inhibition,[16]; at 3.7 µM,-39%
same,growth inhibition,[16]; at 11.0 µM,-41%
same,growth inhibition,[16]; at 33.0 µM,-13%
same,growth inhibition,[16]; at 100.0 µM,74% (active)
